The source of these data is PubChem BioAssay (NCATS).

For assay [1], the target named is Cytochrome P450 2C19 (Homo sapiens) (UniProt P33261). Nature of the assay: qHTS for inhibitors of CYP2C19 against the NCATS DSHEA and TCM libraries (AID 1919974).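 Further: luminescence from luciferin released by CYP2C19 oxidation of a pro-luciferin substrate.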 Further: potency means the concentration at half of the fitted maximal effect. To be noted: CYP2C19 enzyme inhibition, luminescence qHTS; series mostly up to 34.1 µM. In outline:
(§1)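 Substances were tested against enzyme with a pro-luciferin substrate; minus-enzyme wells served as background. After NADPH-initiated oxidation (30-45 min, RT), light was generated with P450-Glo reagent.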

Assay [2] is described as follows: KB-3-1 P-gp reporter qHTS against the NCATS DSHEA and TCM libraries (AID 1919975). Further: potency means the concentration at half of the fitted maximal effect. The note with it: KB-3-1 parental cells, CellTiter-Glo luminescence viability, 72 h; series mostly up to 26.1 µM. In outline:
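Parental KB-3-1 human cervical adenocarcinoma cells (500 cells/well, DMEM + 10% FBS) were treated with substances for ~72 h at 37C; viability was read by CellTiter-Glo luminescence.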
In general terms: In qHTS, concentration-response curves come from the screen itself.

Assay [3] is described as follows: Dual reporter qHTS for agonist of Pregnane X Receptor (hPXR) against the NCATS DSHEA and TCM libraries: Fluorescence readout (AID 1920058). Further: 0% is about no effect. To be noted: PXR dual reporter cells; series mostly up to 40 µM. In outline: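 Fluorescence read-out for cell viability: CellTiter-Fluor, 1 h at 37 °C, Ex/Em 405/540 nm. This followed ~24 h treatment of hPXR-Luc HepG2 cells with substances in agonist mode.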

In assay [4] the target is Nuclear receptor subfamily 1 group I member 2 (Homo sapiens) (UniProt O75469). Nature of the assay: Dual reporter qHTS for agonist of Pregnane X Receptor (hPXR) against the NCATS DSHEA and TCM libraries: Luminescence readout (AID 1920059). Further: 0% is about no effect. To be noted: hPXR dual reporter cells, luciferase luminescence agonist; series mostly up to 40 µM. In outline: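 hPXR-Luc HepG2 cells, 2000/well in 5% charcoal-stripped FBS medium, attached 5 h, then exposed 24 h at 37C to compounds. Viability by CellTiter-Fluor, then luciferase luminescence with ONE-Glo.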

Assay [5] shares this target. Nature of the assay: Dual reporter qHTS for antagonist of Pregnane X Receptor (hPXR) against the NCATS DSHEA and TCM libraries: Luminescence Readout (AID 1920060).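 Further: HepG2 cells carrying hPXR luciferase reporter stimulated with rifampicin at 2 µM; 0% is about no effect.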 To be noted: hPXR dual reporter cells, luciferase luminescence, antagonist mode; series mostly up to 40 µM. Put shortly:
(§2)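 hPXR-Luc HepG2 cells exposed 24 h at 37 C to compounds with 2 uM rifampicin in antagonist mode; luciferase luminescence measured by ONE-Glo, with CellTiter-Fluor viability read beforehand.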

Assay [6] is described as follows: Dual reporter qHTS for antagonist of Pregnane X Receptor (hPXR) against the NCATS DSHEA and TCM libraries: Fluorescence Readout (AID 1920061). Further: 0% is about no effect. The note with it: PXR dual reporter cells, antagonist mode; series mostly up to 40 µM. Put shortly: as §2
In assay [7] the target is Cytochrome P450 2D6 (Homo sapiens) (UniProt P10635). Briefly: qHTS for inhibitors of CYP2D6 against the NCATS DSHEA and TCM libraries (AID 1919972). Further: potency means the concentration at half of the fitted maximal effect. To be noted: CYP2D6 enzymatic inhibition, luminescence qHTS; series mostly up to 34.1 µM. In outline: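 qHTS, concentration–response format with most substances from 19.5 nM. CYP2D6 + pro-luciferin substrate, 15 min with compound, then 1x NADPH regen, 30–45 min RT dark. Glo detection 30 min, luminescence. Quinidine control.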

For assay [8], the target named is Cytochrome P450 1A2 (Homo sapiens) (UniProt P05177). Nature of the assay: qHTS for inhibitors of CYPIA2 against the NCATS DSHEA and TCM libraries (AID 1919976). Further: on the % scale 0 is the no-effect control and ±100 the full control effect. The note with it: recombinant CYP1A2 enzyme activity, luminescence; series mostly up to 37 µM. In outline:
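Luminescence read-out: pro-luciferin converted to D-luciferin by CYP1A2, detected with P450-Glo reagent after 30 min RT. Enzyme plus substrate got compounds for 15 min RT; NADPH regeneration solution (final 1x) started a 30-45 min reaction, light-protected.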

Assay [9] in a line: qHTS Counterscreen for compound interference against the NCATS DSHEA and TCM libraries (AID 1919978). Further: % of control where 0% means no effect. The note with it: firefly luciferase detection reagent interference, luminescence. In outline:
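D-luciferin (1 uM final) or 100 mM potassium phosphate buffer alone was preincubated 15 min at RT with compounds (19.5 nM to 39.8 uM final). Luciferin detection reagent was then added and luminescence read after 30 min at RT.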

Assay [10] addresses Cytochrome P450 2C9 (Homo sapiens) (UniProt P11712). Nature of the assay: qHTS for inhibitors of CYP2C9 against the NCATS DSHEA and TCM libraries (AID 1919973).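 Further: luminogenic pro-luciferin CYP2C9 substrate turned into luciferin with NADPH regeneration; on the % scale 0 is the no-effect control and ±100 the full control effect.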 To be noted: recombinant CYP2C9 enzyme activity, luminescence; series mostly up to 34.1 µM. In outline: as §1

Unmarked numbers belong to inactive results. Records with an inconclusive call do not appear. The source made the active and inactive calls. The call rests on the fitted dose curve; in most records, active means well fitted curve in the direction sought with a large enough effect; inconclusive means small, poorly fitted or top-dose-only effect, or another doubt; inactive means no such curve, though single readings can be large; an effect the other way counts as inactive or inconclusive.

Cytochrome P450 2C19 (Homo sapiens), sequence (P33261 whole entry, looked up): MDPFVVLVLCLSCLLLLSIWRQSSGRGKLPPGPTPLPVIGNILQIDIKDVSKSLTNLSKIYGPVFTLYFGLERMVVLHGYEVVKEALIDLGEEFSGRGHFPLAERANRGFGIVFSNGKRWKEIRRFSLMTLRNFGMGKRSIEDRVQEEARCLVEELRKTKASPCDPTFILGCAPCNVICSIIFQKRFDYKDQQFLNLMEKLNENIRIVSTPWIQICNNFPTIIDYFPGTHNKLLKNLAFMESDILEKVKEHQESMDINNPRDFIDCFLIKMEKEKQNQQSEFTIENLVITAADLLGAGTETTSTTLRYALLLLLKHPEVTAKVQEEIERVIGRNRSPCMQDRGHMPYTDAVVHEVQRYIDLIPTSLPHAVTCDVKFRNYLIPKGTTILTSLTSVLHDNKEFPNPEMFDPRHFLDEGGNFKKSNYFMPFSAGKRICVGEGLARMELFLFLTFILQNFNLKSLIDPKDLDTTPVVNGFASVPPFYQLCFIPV
Nuclear receptor subfamily 1 group I member 2 (Homo sapiens), sequence (O75469 whole entry, looked up): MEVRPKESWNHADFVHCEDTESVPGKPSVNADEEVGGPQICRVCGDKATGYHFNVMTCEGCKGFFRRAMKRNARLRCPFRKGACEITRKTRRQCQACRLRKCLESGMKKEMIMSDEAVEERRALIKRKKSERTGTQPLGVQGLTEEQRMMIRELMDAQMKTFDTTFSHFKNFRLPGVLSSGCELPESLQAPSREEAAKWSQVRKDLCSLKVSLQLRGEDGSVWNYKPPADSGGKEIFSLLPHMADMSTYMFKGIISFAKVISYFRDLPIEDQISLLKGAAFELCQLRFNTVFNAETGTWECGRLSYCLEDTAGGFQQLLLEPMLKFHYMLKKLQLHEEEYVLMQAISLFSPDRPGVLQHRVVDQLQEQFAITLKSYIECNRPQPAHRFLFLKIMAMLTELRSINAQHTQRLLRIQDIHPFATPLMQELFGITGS
Cytochrome P450 2D6 (Homo sapiens), sequence (P10635 whole entry, looked up): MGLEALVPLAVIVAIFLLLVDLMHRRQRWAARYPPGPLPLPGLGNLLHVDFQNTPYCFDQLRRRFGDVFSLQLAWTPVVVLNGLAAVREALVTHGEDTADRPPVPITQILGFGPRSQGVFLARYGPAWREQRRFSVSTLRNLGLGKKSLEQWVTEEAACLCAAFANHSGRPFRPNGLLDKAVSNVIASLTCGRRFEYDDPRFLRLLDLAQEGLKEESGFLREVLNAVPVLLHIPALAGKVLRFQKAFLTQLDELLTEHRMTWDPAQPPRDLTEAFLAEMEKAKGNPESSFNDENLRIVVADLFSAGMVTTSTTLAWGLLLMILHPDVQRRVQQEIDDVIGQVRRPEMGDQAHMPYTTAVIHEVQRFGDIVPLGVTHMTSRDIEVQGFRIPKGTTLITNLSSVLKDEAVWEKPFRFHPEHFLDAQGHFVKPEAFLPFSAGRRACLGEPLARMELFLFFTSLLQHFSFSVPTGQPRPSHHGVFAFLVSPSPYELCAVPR
Cytochrome P450 2C9 (Homo sapiens), sequence (P11712 whole entry, looked up): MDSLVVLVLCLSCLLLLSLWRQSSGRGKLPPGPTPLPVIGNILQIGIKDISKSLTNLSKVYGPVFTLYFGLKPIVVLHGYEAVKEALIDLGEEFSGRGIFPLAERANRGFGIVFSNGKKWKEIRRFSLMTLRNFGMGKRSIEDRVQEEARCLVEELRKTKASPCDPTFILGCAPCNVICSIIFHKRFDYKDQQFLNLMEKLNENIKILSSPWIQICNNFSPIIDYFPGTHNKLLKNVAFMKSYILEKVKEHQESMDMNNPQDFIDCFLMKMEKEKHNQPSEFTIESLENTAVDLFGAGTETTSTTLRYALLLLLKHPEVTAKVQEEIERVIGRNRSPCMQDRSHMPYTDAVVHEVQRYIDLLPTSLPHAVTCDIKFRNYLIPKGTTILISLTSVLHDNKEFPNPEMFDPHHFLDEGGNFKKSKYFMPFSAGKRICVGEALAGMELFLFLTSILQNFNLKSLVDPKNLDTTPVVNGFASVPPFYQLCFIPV
Cytochrome P450 1A2 (Homo sapiens), sequence (P05177 whole entry, looked up): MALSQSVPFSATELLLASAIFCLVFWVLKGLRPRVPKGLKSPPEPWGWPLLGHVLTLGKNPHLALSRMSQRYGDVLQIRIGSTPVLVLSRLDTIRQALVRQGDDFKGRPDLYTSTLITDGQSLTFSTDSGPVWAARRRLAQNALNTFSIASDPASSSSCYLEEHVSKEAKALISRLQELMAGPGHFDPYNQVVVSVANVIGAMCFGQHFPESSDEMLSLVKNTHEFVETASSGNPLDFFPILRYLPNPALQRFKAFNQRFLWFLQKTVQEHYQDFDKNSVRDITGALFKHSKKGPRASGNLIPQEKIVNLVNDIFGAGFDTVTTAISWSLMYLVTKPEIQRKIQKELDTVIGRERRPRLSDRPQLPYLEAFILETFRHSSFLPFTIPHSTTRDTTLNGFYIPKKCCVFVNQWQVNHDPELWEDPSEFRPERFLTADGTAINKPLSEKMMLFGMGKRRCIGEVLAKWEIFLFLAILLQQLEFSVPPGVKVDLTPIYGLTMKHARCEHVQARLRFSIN

For the compound `O=C(O)c1cccnc1`, the Potency result in assay [1] and in [2] was “inactive” each time. In addition, the outcome in assay [3], in [4], in [5] and in assay [6] was inactive.
`NNC(=O)c1ccncc1`: the Potency entry in assay [7] and in assay [2] was “inactive” throughout. The Potency in assay [1] is 12600 nM (active). Moreover, the outcome in assay [8], in [3], in [4], in [5] and in assay [6] was inactive. Moreover, the max response in assay [9] was 1.88%.
Take `COc1ccc2cc3[n+](cc2c1OC)CCc1cc2c(cc1-3)OCO2`: the values for the Potency in [7] and in [2] were 2240 nM (active) and 2000 nM (active), respectively. Also, the result in assay [10], in [3], in [4], in assay [5] and in assay [6] was inactive. Further, in [1], the Potency result was “inactive”. Besides, the max response in assay [9] was -1.19%.
